Records with an inconclusive call do not appear. Calls of active or inactive are those of the source. Unless noted, calls follow the shape of the dose curve; as a rule, active = well fitted curve in the direction sought with a large enough effect in the repeat runs; inconclusive = weak or mixed curves; inactive = no such curve, though single readings can be large; an effect the other way counts as inactive or inconclusive.
Key:
[1] = qHTS assay to identify small molecule antagonists of the glucocorticoid receptor (GR) signaling pathway - cell viability counter screen (AID 720693); also: nearly all actives have a fitted effect of over 55% in size; also: potency is read from the fitted curve at half-maximal effect
[2] = qHTS assay for identifying genotoxic compounds that show differential cytotoxicity against isogenic chicken DT40 cell lines with known DNA damage response pathways - wild type cell line (AID 743012); also: nearly all actives have a fitted effect of over 60% in size; also: potency is read from the fitted curve at half-maximal effect
Procedure, shortened: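 Viability by ATP luminescence (CellTiter-Glo, 30 min RT) after 40 h compound treatment at 37 C/5% CO2, using 300 parental DNA repair-proficient DT40 cells per well.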

[3] = qHTS assay for identifying genotoxic compounds that show differential cytotoxicity against isogenic chicken DT40 cell lines with known DNA damage response pathways - Rev3 mutant cell line (AID 743014); also: nearly all actives have a fitted effect of over 55% in size; also: potency is read from the fitted curve at half-maximal effect
[4] = qHTS assay for identifying genotoxic compounds that show differential cytotoxicity against isogenic chicken DT40 cell lines with known DNA damage response pathways - Rad54/Ku70 mutant cell line (AID 743015); also: nearly all actives have a fitted effect of over 60% in size; also: potency is read from the fitted curve at half-maximal effect
[5] = qHTS assay to identify small molecule antagonists of the androgen receptor (AR) signaling pathway - cell viability counter screen (AID 743033; also: nearly all actives have a fitted effect of over 45% in size)
[6] = qHTS assay to identify small molecule antagonists of the androgen receptor (AR) signaling pathway using the MDA cell line - cell viability counter screen (AID 743041; also: nearly all actives have a fitted effect of over 45% in size; also: potency is read from the fitted curve at half-maximal effect)
Procedure, shortened: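 Using the breast carcinoma line MDA-kb2 AR-luc, test chemicals were co-incubated with R1881 for 16 h; CellTiter-Fluor reagent, added at 15.5 h, provided a fluorescence measure of live cells.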

[7] = qHTS assay to identify small molecule antagonists of the thyroid receptor (TR) signaling pathway (AID 743065); also: nearly all actives have a fitted effect of over 55% in size; also: potency is read from the fitted curve at half-maximal effect
Procedure, shortened: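 Antagonism measured as loss of luciferase signal in GH3 cells stably carrying a TRE-luciferase reporter, co-treated with compound and T3 (1 nM final) for 23.5 h at 37 C. Viability was read in the same well by CellTiter-Fluor.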

[8] = tested on: thyroid hormone receptor (rat, GH3 cells); experiment: qHTS assay to identify small molecule agonists of the thyroid receptor (TR) signaling pathway (AID 743066; calls by dose curve)
[9] = qHTS assay to identify small molecule antagonists of the estrogen receptor alpha (ER-alpha) signaling pathway - cell viability counter screen (AID 743074; calls by dose curve; also: nearly all actives have a fitted effect of over 45% in size)
[10] = qHTS assay to identify small molecule antagonists of the estrogen receptor alpha (ER-alpha) signaling pathway using the BG1 cell line - cell viability counter screen (AID 743081);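 also: compound given together with 17beta-estradiol as the ER stimulus; nearly all actives have a fitted effect of over 45% in size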; also: potency is read from the fitted curve at half-maximal effect
[11] = target: Aromatase (Homo sapiens) (UniProt P11511); experiment: qHTS assay to identify aromatase inhibitors (AID 743083); also: nearly all actives have a fitted effect of over 55% in size; also: potency is read from the fitted curve at half-maximal effect
Sequence of Aromatase (Homo sapiens) (P11511 whole entry, looked up): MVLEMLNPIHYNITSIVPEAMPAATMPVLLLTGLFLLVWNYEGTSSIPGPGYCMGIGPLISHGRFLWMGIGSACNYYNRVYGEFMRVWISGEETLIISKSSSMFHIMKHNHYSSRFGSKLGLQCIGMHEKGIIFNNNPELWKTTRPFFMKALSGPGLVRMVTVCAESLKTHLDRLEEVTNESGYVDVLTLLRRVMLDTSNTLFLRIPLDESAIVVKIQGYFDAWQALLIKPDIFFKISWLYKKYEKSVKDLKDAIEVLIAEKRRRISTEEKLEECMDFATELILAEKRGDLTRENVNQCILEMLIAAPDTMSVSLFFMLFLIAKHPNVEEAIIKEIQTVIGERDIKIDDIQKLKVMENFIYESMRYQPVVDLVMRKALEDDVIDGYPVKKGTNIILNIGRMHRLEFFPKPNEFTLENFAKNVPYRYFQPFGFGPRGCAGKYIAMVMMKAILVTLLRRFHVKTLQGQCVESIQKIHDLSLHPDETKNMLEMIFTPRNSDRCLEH

[12] = target: Androgen receptor (Homo sapiens) (UniProt P10275); experiment: qHTS assay to identify small molecule antagonists of the androgen receptor (AR) signaling pathway (AID 743035; active = well fitted inhibition curve with a large enough effect in the signal ratio in the repeat runs, not every such curve was filed as active; the % refers to the signal ratio; also: potency is read from the fitted curve at half-maximal effect)
Sequence of Androgen receptor (Homo sapiens) (P10275 whole entry, looked up): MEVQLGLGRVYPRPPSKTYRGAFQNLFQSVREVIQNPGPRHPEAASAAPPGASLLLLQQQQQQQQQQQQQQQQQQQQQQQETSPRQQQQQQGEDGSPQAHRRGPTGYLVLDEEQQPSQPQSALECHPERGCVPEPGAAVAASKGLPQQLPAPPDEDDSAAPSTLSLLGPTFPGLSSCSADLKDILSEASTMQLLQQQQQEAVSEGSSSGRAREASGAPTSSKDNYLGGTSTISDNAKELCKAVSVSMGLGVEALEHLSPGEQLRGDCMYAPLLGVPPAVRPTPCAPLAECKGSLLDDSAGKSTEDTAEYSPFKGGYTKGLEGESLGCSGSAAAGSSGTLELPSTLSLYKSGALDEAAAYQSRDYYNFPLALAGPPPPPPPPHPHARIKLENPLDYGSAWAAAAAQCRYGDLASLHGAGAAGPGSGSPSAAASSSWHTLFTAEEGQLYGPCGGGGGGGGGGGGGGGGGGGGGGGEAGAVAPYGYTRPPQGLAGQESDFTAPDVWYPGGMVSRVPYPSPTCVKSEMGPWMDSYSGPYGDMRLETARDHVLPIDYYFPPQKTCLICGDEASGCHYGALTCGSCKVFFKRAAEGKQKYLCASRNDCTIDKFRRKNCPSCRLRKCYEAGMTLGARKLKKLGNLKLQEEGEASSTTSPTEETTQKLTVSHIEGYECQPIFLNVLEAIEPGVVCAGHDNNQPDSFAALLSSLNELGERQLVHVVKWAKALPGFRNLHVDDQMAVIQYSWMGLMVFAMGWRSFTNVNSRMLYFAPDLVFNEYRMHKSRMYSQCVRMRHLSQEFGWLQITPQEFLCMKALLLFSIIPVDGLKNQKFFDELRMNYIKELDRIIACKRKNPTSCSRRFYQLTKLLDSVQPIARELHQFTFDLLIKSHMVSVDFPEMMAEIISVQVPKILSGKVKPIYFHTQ
Procedure, shortened: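 Antagonist mode: AR-bla HEK293 cells co-treated with test compounds and agonist R1881 for 16 h at 37C, 5% CO2. Beta-lactamase activity read as FRET fluorescence after 2 h room-temperature substrate loading.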

[13] = target: Androgen receptor (Homo sapiens) (UniProt P10275); experiment: qHTS assay to identify small molecule antagonists of the androgen receptor (AR) signaling pathway using the MDA cell line (AID 743042; also: nearly all actives have a fitted effect of over 55% in size; also: potency is read from the fitted curve at half-maximal effect)
Procedure, shortened: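 Antagonist mode: compounds plus R1881 agonist added to MDA-kb2 AR-luc cells, incubated 16 h at 37C. Luciferase reporter luminescence quantified, with multiplexed CellTiter-Fluor readout for cell viability.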

[14] = qHTS assay to identify small molecule antagonists of the thyroid receptor (TR) signaling pathway - cell viability counter screen (AID 743064); also: nearly all actives have a fitted effect of over 50% in size; also: potency is read from the fitted curve at half-maximal effect
Procedure, shortened: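 Plate GH3.TRE-Luc cells; incubate 4 h at 37 °C; add compound, then T3 to 1 nM final; incubate 23.5 h; add CellTiter-Fluor; incubate 30 min at 37 °C, 5% CO2; read fluorescence.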

[15] = target: Estrogen receptor (Homo sapiens) (UniProt P03372); experiment: qHTS assay to identify small molecule agonists of the estrogen receptor alpha (ER-alpha) signaling pathway (AID 743075; calls by dose curve; also: potency is read from the fitted curve at half-maximal effect)
Sequence of Estrogen receptor (Homo sapiens) (P03372 whole entry, looked up): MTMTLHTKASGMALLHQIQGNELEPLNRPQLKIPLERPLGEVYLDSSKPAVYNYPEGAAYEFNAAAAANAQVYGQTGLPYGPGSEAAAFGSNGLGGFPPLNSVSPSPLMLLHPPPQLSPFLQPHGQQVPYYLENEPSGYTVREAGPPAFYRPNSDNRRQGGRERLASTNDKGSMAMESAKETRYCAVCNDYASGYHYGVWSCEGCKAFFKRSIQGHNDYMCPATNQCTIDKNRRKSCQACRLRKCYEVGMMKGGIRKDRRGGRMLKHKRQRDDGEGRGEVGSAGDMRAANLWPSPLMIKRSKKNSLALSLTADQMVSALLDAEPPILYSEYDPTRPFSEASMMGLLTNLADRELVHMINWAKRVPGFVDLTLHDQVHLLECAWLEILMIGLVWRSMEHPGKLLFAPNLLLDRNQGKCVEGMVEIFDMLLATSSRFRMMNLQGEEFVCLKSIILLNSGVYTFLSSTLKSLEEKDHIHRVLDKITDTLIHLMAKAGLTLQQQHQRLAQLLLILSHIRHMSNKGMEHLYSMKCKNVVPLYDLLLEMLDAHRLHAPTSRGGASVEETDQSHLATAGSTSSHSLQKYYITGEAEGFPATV

[16] = target: Estrogen receptor (Homo sapiens) (UniProt P03372); experiment: qHTS assay to identify small molecule agonists of the estrogen receptor alpha (ER-alpha) signaling pathway using the BG1 cell line (AID 743079); also: nearly all actives have a fitted effect of over 20% in size
[17] = qHTS assay to identify small molecule antagonists of the estrogen receptor alpha (ER-alpha) signaling pathway using the BG1 cell line (AID 743080; calls by dose curve;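 also: BG1 cells stimulated with 17beta-estradiol alongside compound; nearly all actives have a fitted effect of over 25% in size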; also: potency is read from the fitted curve at half-maximal effect)
Procedure, shortened: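 BG1Luc4E2, endogenous ER-alpha, 4xERE-luc; 5 d charcoal-stripped FBS, phenol red free; 24 h plating; cpd + 17beta-estradiol 21.5 h, 37 C/5% CO2; CellTiter-Fluor viability 30 min, then ONE-Glo luciferase 30 min RT.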

[18] = target: Estrogen receptor (Homo sapiens) (UniProt P03372); experiment: qHTS assay to identify small molecule antagonists of the estrogen receptor alpha (ER-alpha) signaling pathway (AID 743069; active = well fitted curve in the direction sought with a large enough effect in the signal ratio in the repeat runs, not every such curve was filed as active; the % refers to the signal ratio)
Procedure, shortened: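 Fluorescence intensity from a beta-lactamase FRET substrate served as the read-out. Cells: HEK293 with stably integrated ER-alpha-UAS-bla reporter. Agonist 17beta-estradiol was co-added with compounds; incubation 18 hr at 37C, substrate 2 hr at room temperature.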

Measured: Potency

O=C(O)/C=C/c1cnc[nH]1
inactive: [1] | [2] | [3] | [4] | [5] | [6] | [7] | [8] | [9] | [10] | [11]

O=C(O)Cc1sc(-c2ccccc2)nc1-c1ccc(Cl)cc1
inactive: [1] | [2] | [3] | [4] | [12] | [6] | [13] | [14] | [8] | [9] | [15] | [16] | [17] | [10] | [11]

COCCO
inactive: [1] | [2] | [3] | [4] | [5] | [6] | [14] | [18] | [9] | [15] | [16] | [17] | [10] | [11]

COC(=O)C(C)=O
inactive: [1] | [2] | [3] | [4] | [6] | [14] | [7] | [8] | [18] | [9] | [15] | [16] | [17] | [10] | [11]

O=S1(=O)c2cccc3cccc(c23)N1CCCN1CCN(c2ccc(F)cc2)CC1
inactive: [1] | [5] | [14] | [8] | [15] | [10] | [11]
active: [2] 18.8 µM | [3] 23.7 µM | [4] 23.7 µM

CCCCCC/C=C/C=O
inactive: [1] | [2] | [3] | [5] | [12] | [14] | [7] | [8] | [9] | [10] | [11]

C=CCCCCCC
inactive: [1] | [2] | [3] | [4] | [5] | [6] | [7] | [8] | [18] | [9] | [15] | [16] | [17] | [10] | [11]

CCCCCCCCCC=O
inactive: [1] | [2] | [3] | [4] | [6] | [14] | [7] | [8] | [9] | [15] | [17] | [10] | [11]

Cc1ccc2c(ccc3ccccc32)c1
inactive: [1] | [2] | [3] | [4] | [6] | [9] | [15] | [10] | [11]

O=C(CC(=O)c1ccccc1)c1ccccc1
inactive: [1] | [5] | [6] | [7] | [8] | [9] | [10] | [11]
active: [2] 36.9 µM | [3] 26.2 µM | [4] 23.3 µM

CCCC(C)C
inactive: [1] | [2] | [3] | [4] | [5] | [6] | [14] | [18] | [9] | [15] | [16] | [17] | [10] | [11]

CC1CCc2cc(F)cc3c(=O)c(C(=O)O)cn1c23 (stereo not given)
inactive: [1] | [2] | [3] | [4] | [6] | [7] | [8] | [9] | [10]

CC(C)(C)c1cc(CO)cc(C(C)(C)C)c1O
inactive: [1] | [6] | [8] | [15] | [10]
active: [2] 31.2 µM | [3] 27.8 µM | [4] 22.1 µM | [7] 62.3 µM | [17] 69.9 µM

NC(N)=NN=C(/C=C/c1ccc([N+](=O)[O-])o1)/C=C/c1ccc([N+](=O)[O-])o1
inactive: [9]
active: [1] 5.35 µM | [2] 1.5 µM | [3] 0.75 µM | [4] 1.88 µM | [12] 5.35 µM | [6] 23.7 µM | [13] 5.96 µM | [14] 1.68 µM | [7] 1.5 µM | [15] 4.77 µM [activator] | [10] 23.7 µM | [11] 7.5 µM

CCOC(=O)[C@H](CCc1ccccc1)N[C@H]1CCc2ccccc2N(CC(=O)O)C1=O
active: [2] 11.9 µM | [3] 23.7 µM | [4] 21.1 µM | [14] 5.31 µM | [7] 8.41 µM | [11] 15 µM
inactive: [1] | [6] | [9] | [10]

O=C1CCCCCO1
inactive: [1] | [2] | [3] | [4] | [5] | [6] | [7] | [8] | [18] | [9] | [15] | [16] | [17] | [10] | [11]

CC/C(=C\C(=N/O)C(N)=O)C(C)[N+](=O)[O-] (stereo not given)
active: [2] 30.6 µM | [3] 24.3 µM | [4] 30.6 µM
inactive: [1] | [6] | [14] | [7] | [8] | [9] | [15] | [16] | [17] | [10] | [11]

CCOc1ccc2[nH]cc(C(=O)NCc3ccccc3)c(=O)c2n1
inactive: [1] | [6] | [8] | [18] | [9] | [15] | [10]
active: [2] 43.3 µM | [3] 48.6 µM | [4] 24.3 µM | [11] 61.1 µM

CCCCOC(=O)/C=C\C(=O)OCCCC
inactive: [1] | [2] | [3] | [4] | [6] | [14] | [8] | [18] | [9] | [15] | [16] | [17] | [10] | [11]

NC(N)=N/N=C/c1c(Cl)cccc1Cl
inactive: [1] | [8] | [9] | [15] | [16] | [17] | [11]
active: [2] 11.9 µM | [3] 23.7 µM | [4] 21.1 µM | [14] 23.7 µM | [7] 23.7 µM

C=CC(C)(CCC=C(C)C)OC(=O)c1ccccc1 (stereo not given)
active: [3] 24.3 µM | [4] 27.3 µM
inactive: [1] | [2] | [5] | [6] | [8] | [9] | [10]
